Results as given in PubChem BioAssay AID1159580 (chemical genetic matrix, 2015).
Several values for one entry are separate records, joined by “and”; a condition that tells them apart may be missing. Identical values can stand only once. In all, about 5,500 compounds went through this assay and about 2,000 (36%) were called active. About 18% were inconclusive and are not listed. No stated cut-off is given here; in the data, active means normalized growth mostly below about 0.91 (no sharp cut-off); inconclusive means no clear call, values can overlap the other calls; inactive means mostly above about 0.92. Some of the results follow.

Assay: chemical genetic growth profiling, strain panel (AID 1159580);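 further: tested at 20 µM; growth read once vehicle control cultures reached saturation at 30 °C; 1 = growth at the plate median or of vehicle wells; lower values mean less growth of the strain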
Conditions: growth OD
[1] = S. cerevisiae deletion strains, locus YAL013W, strain DEP1, active compounds read low
[2] = S. cerevisiae deletion strains, locus YNL153C, strain GIM3, active compounds read low
[3] = S. cerevisiae deletion strains, locus YNL322C, strain KRE1, active compounds read low
[4] = S. cerevisiae deletion strains, locus YPL055C, strain LGE1, active compounds read low

Measured: normalized growth

N[C@@H](Cc1ccc(F)cc1)C(=O)O
inactive: [1] 1.01 | S. cerevisiae deletion strains, locus YAL040C, strain CLN3, active compounds read low 0.992 | S. cerevisiae deletion strains, locus YCL061C, strain MRC1 (second series), active compounds read low 0.995 | S. cerevisiae deletion strains, locus YDR363W, strain ESC2, active compounds read low 1.01 | S. cerevisiae deletion strains, locus YER002W, strain NOP16, active compounds read low 0.99 | [2] 0.995 | S. cerevisiae deletion strains, locus YNL175C, strain NOP13, active compounds read low 0.978 | S. cerevisiae deletion strains, locus YNL197C, strain WHI3, active compounds read low 0.995 | S. cerevisiae deletion strains, locus YNL224C, strain SQS1, active compounds read low 0.967 | [3] 1 | S. cerevisiae deletion strains, locus YOR083W, strain WHI5 (second series), active compounds read low 0.988 | [4] 0.99

N[C@@H](Cc1cc(I)c(Oc2ccc(O)c(I)c2)c(I)c1)C(=O)O
inactive: [1] 1.02 | S. cerevisiae deletion strains, locus YBR021W, strain FUR4, active compounds read low 1.01 | S. cerevisiae deletion strains, locus YBR229C, strain ROT2, active compounds read low 0.998 | S. cerevisiae deletion strains, locus YCL029C, strain bik1, active compounds read low 1 | S. cerevisiae deletion strains, locus YDL035C, strain GPR1, active compounds read low 1.01 | S. cerevisiae deletion strains, locus YDL074C, strain BRE1, active compounds read low 1.03 | S. cerevisiae deletion strains, locus YDL101C, strain DUN1, active compounds read low 1.02 | S. cerevisiae deletion strains, locus YDL134C, strain PPH21, active compounds read low 1.01 | S. cerevisiae deletion strains, locus YDL185W, strain tfp1, active compounds read low 1 | S. cerevisiae deletion strains, locus YDL192W, strain arf1, active compounds read low 1 | S. cerevisiae deletion strains, locus YDR101C, strain arx1, active compounds read low 0.986 | S. cerevisiae deletion strains, locus YDR150W, strain NUM1, active compounds read low 1.01 | S. cerevisiae deletion strains, locus YDR162C, strain NBP2, active compounds read low 1.02 | S. cerevisiae deletion strains, locus YDR318W, strain mcm21, active compounds read low 0.982 | S. cerevisiae deletion strains, locus YDR388W, active compounds read low 1 | S. cerevisiae deletion strains, locus YDR502C, strain sam2, active compounds read low 0.987 | S. cerevisiae deletion strains, locus YEL061C, strain CIN8, active compounds read low 1 | S. cerevisiae deletion strains, locus YER110C, active compounds read low 1 | S. cerevisiae deletion strains, locus YER155C, strain BEM2, active compounds read low 1.01 | S. cerevisiae deletion strains, locus YER167W, strain BCK2, active compounds read low 1 | S. cerevisiae deletion strains, locus YGL078C, strain dbp3, active compounds read low 1 | S. cerevisiae deletion strains, locus YGL086W, strain mad1, active compounds read low 0.99 | S. cerevisiae deletion strains, locus YGL248W, strain PDE1, active compounds read low 1.01 | S. cerevisiae deletion strains, locus YGR078C, strain PAC10, active compounds read low 1.01 | S. cerevisiae deletion strains, locus YGR135W, strain pre9, active compounds read low 0.991 | S. cerevisiae deletion strains, locus YGR229C, strain SMI1, active compounds read low 1.02 | S. cerevisiae deletion strains, locus YGR252W, strain gcn5, active compounds read low 0.929 | S. cerevisiae deletion strains, locus YHR030C, strain SLT2, active compounds read low 1 and 0.914 | S. cerevisiae deletion strains, locus YHR079C, strain IRE1 (second series), active compounds read low 0.99 | S. cerevisiae deletion strains, locus YHR094C, strain hxt1, active compounds read low 1.01 | S. cerevisiae deletion strains, locus YHR129C, strain ARP1, active compounds read low 0.999 | S. cerevisiae deletion strains, locus YHR200W, strain rpn10, active compounds read low 0.994 | S. cerevisiae deletion strains, locus YIL066C, strain RNR3, active compounds read low 1.01 | S. cerevisiae deletion strains, locus YIL073C, strain SPO22, active compounds read low 1.02 | S. cerevisiae deletion strains, locus YIL125W, strain kgd1, active compounds read low 1 | S. cerevisiae deletion strains, locus YIR030C, strain dcg1, active compounds read low 1 | S. cerevisiae deletion strains, locus YJL095W, strain BCK1, active compounds read low 0.971 and 0.977 | S. cerevisiae deletion strains, locus YJL134W, strain LCB3, active compounds read low 1.01 | S. cerevisiae deletion strains, locus YJL168C, strain set2, active compounds read low 1 | S. cerevisiae deletion strains, locus YJL187C, strain SWE1 (second series), active compounds read low 1 | S. cerevisiae deletion strains, locus YJR043C, strain POL32, active compounds read low 1.01 | S. cerevisiae deletion strains, locus YJR066W, strain TOR1, active compounds read low 0.864 | S. cerevisiae deletion strains, locus YJR075W, strain HOC1, active compounds read low 0.996 | S. cerevisiae deletion strains, locus YKL009W, strain mrt4, active compounds read low 0.979 | S. cerevisiae deletion strains, locus YKL068W, active compounds read low 1.01 | S. cerevisiae deletion strains, locus YKL085W, strain MDH1 (second series), active compounds read low 1.03 | S. cerevisiae deletion strains, locus YKL085W, strain MDH1, active compounds read low 1.03 | S. cerevisiae deletion strains, locus YKL190W, strain CNB1, active compounds read low 1.01 | S. cerevisiae deletion strains, locus YKR001C, strain vps1, active compounds read low 0.967 | S. cerevisiae deletion strains, locus YLR039C, strain RIC1, active compounds read low 0.978 | S. cerevisiae deletion strains, locus YLR058C, strain SHM2, active compounds read low 1.01 | S. cerevisiae deletion strains, locus YLR102C, strain apc9, active compounds read low 0.999 | S. cerevisiae deletion strains, locus YLR113W, strain HOG1, active compounds read low 1.03 | S. cerevisiae deletion strains, locus YLR262C, strain YPT6, active compounds read low 0.993 | S. cerevisiae deletion strains, locus YLR268W, strain sec22, active compounds read low 0.982 | S. cerevisiae deletion strains, locus YLR330W, strain CHS5, active compounds read low 1.01 | S. cerevisiae deletion strains, locus YLR342W, strain FKS1 (second series), active compounds read low 1.01 | S. cerevisiae deletion strains, locus YLR371W, strain rom2, active compounds read low 1 | S. cerevisiae deletion strains, locus YLR418C, strain cdc73, active compounds read low 0.951 | S. cerevisiae deletion strains, locus YML016C, strain PPZ1, active compounds read low 1.01 | S. cerevisiae deletion strains, locus YML032C, strain rad52, active compounds read low 0.981 | S. cerevisiae deletion strains, locus YML124C, strain tub3, active compounds read low 1.01 | S. cerevisiae deletion strains, locus YMR078C, strain ctf18, active compounds read low 1.01 | S. cerevisiae deletion strains, locus YMR223W, strain ubp8, active compounds read low 0.984 | S. cerevisiae deletion strains, locus YMR263W, strain SAP30, active compounds read low 1 | S. cerevisiae deletion strains, locus YMR307W, strain GAS1, active compounds read low 1.06 | S. cerevisiae deletion strains, locus YNL067W, strain RPL9B, active compounds read low 1.02 | S. cerevisiae deletion strains, locus YNL128W, strain TEP1, active compounds read low 1.02 | [2] 1.01 | S. cerevisiae deletion strains, locus YNL233W, strain BNI4, active compounds read low 1 | S. cerevisiae deletion strains, locus YNL250W, strain rad50, active compounds read low 1.01 | S. cerevisiae deletion strains, locus YNL271C, strain bni1, active compounds read low 0.995 | S. cerevisiae deletion strains, locus YNL298W, strain CLA4, active compounds read low 1 | S. cerevisiae deletion strains, locus YNL307C, strain MCK1, active compounds read low 0.939 | [3] 1.02 | S. cerevisiae deletion strains, locus YNR052C, strain pop2, active compounds read low 0.996 | S. cerevisiae deletion strains, locus YOL006C, strain TOP1, active compounds read low 0.992 | S. cerevisiae deletion strains, locus YOL012C, strain htz1 1.15 | S. cerevisiae deletion strains, locus YOL147C, strain pex11, active compounds read low 0.996 | S. cerevisiae deletion strains, locus YOR061W, strain CKA2, active compounds read low 1.01 | S. cerevisiae deletion strains, locus YOR069W, strain VPS5, active compounds read low 1 | S. cerevisiae deletion strains, locus YOR136W, strain idh2, active compounds read low 1 | S. cerevisiae deletion strains, locus YOR144C, strain elg1, active compounds read low 1 | S. cerevisiae deletion strains, locus YOR184W, strain ser1, active compounds read low 0.963 | S. cerevisiae deletion strains, locus YOR231W, strain MKK1, active compounds read low 1.01 | S. cerevisiae deletion strains, locus YOR316C, strain cot1, active compounds read low 0.998 | [4] 1.05 | S. cerevisiae deletion strains, locus YPL241C, strain CIN2, active compounds read low 1.01 | S. cerevisiae deletion strains, locus YPL256C, strain CLN2, active compounds read low 0.964 | S. cerevisiae deletion strains, locus YPR119W, strain clb2, active compounds read low 1.01 | S. cerevisiae deletion strains, locus YPR141C, strain kar3, active compounds read low 1.01 | S. cerevisiae deletion strains, locus YPR163C, strain tif3, active compounds read low 1.01 | S. cerevisiae deletion strains, locus YPR167C, strain met16, active compounds read low 1 | S. cerevisiae deletion strains, strain wtn01, active compounds read low 0.984 | S. cerevisiae strains, strain wild type, active compounds read low 1.01
active: S. cerevisiae deletion strains, locus YHR079C, strain IRE1, active compounds read low 0.846
